Measurements as given in PubChem BioAssay AID651994 (Sanford-Burnham Center for Chemical Genomics, 2013).
Hit rate of the full screen: of about 2,500 compounds, about 790 (32%) were called active. This is one part of a sample in which actives are shown more often than they occur.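 How the source made its calls: active means mean cytotoxicity at 5 µM above about 25% (limit read from the data); inactive means the rest.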

Experiment: cytotoxicity in Sufu-KO-LIGHT cells, confirmation, cytotoxicity control for Gli-SUFU antagonist project, cell-based, ATP luminescence, single concentration (AID 651994);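 further: cells exposed to compound overnight for roughly 16 to 18 hours; plate controls were DMSO wells with cells for no effect and medium without cells for full effect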
Settings: at 5 µM, hits give high values
For CCOc1cccc(=NC2CCCCC2)c2c(C)[nH]c(C)c12, the cytotoxicity was 32.3% (active).
